Unmarked numbers belong to inactive results. Active and inactive are the calls of the source.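 How the source made its calls: active means EC50 at or below 10 µM; inactive means EC50 above 10 µM.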
Test: fluorescence interference artefacts, compound only, dose response, artefact control for cardiac thin filament activator project, biochemical, no RTF in test wells (AID 504697);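 further: emission near 535 nm under roughly 485 nm excitation as for IANBD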
Details: compound-only fluorescence in RTF assay buffer with Ca2+ (no RTF in test wells), artifact counterscreen

Question: For `CCN(CC)c1ccc(/C=c2\sc3nc4ccccc4n3c2=O)c(O)c1`, which EC50 is on record?
Answer: 14.4 µM

Question: With `CN(C)NC(=O)c1ccc([N+](=O)[O-])s1` as the molecule, how does the EC50 read?
Answer: > 71.4 µM

Question: For `N#C/C(=C\c1ccc(N2CCOCC2)o1)c1nc2ccccc2[nH]1`, which EC50 is on record?
Answer: 1.37 µM (active)

Question: With `CN(Cc1ccccc1)C(=O)c1[nH]cnc1C(=O)NCc1ccccc1` as the molecule, how does the EC50 read?
Answer: > 71.6 µM

Question: With `CNC(=S)N1N=C(c2ccc(Br)cc2)CC1c1ccc(N(C)C)cc1` (configuration not stated) as the molecule, how does the EC50 read?
Answer: 51.4 µM

Question: With `O=C(O)CCC(=O)Nc1cc(C(F)(F)F)cc(C(F)(F)F)c1` as the molecule, how does the EC50 read?
Answer: > 71.4 µM

Question: With `CCOc1cc(/C=C2\N=C(SC(C)C(N)=O)N(c3ccc(OC(F)F)cc3)C2=O)ccc1O` (configuration not stated) as the molecule, how does the EC50 read?
Answer: 23.3 µM

Question: With `N=c1c2c(ncn1Cc1ccco1)Oc1cc(O)ccc1C2c1ccccc1` (configuration not stated) as the molecule, how does the EC50 read?
Answer: > 71.4 µM

Question: For `Fc1ccc(-c2nnc(-c3ccc(Cl)cc3Cl)o2)cc1`, which EC50 is on record?
Answer: > 71.5 µM

Question: Which EC50 does the source give for `Cn1nc(NC(=O)C2CCC2C(=O)O)c2c(F)cccc21` (configuration not stated) here?
Answer: > 71.5 µM

Question: With `Cc1ccc(C)c(N2CCN(C(=O)CN3C(=S)NC(C)(C)CC3C)CC2)c1` (configuration not stated) as the molecule, how does the EC50 read?
Answer: > 71.5 µM

Question: Which EC50 does the source give for `CCN(CC)CCN1C(=O)c2cccc3cc(N)cc(c23)C1=O` here?
Answer: 49.2 µM

Question: Which EC50 does the source give for `Cc1nnc(N/N=C/c2ccc(O)c([N+](=O)[O-])c2)[nH]c1=O` here?
Answer: > 71.5 µM

Question: For `Cc1cccc(/C=N/NC(=O)C(C)Nc2cccc3ccccc23)n1` (configuration not stated), which EC50 is on record?
Answer: 26.9 µM

Question: Which EC50 does the source give for `CCOC(=O)c1sc2nc(C)nc(SCC(=O)NC3CCS(=O)(=O)C3)c2c1C` (configuration not stated) here?
Answer: > 71.5 µM

Question: With `CCn1nc(-c2ccccc2)c2nc3ccccc3nc21` as the molecule, how does the EC50 read?
Answer: 10.3 µM

Question: For `O=C(/C=C/c1nc2ccccc2s1)N1CCCCCC1`, which EC50 is on record?
Answer: > 71.5 µM

Question: Which EC50 does the source give for `COc1ccccc1NS(=O)(=O)c1cc(NC(=O)c2cc3ccccc3oc2=O)ccc1C` here?
Answer: > 71.5 µM

Question: For `COc1ccccc1-c1nnc(SCc2nc3ccccc3s2)n1C`, which EC50 is on record?
Answer: > 71.5 µM

Question: For `CCOc1ccc2ccccc2c1CNCCN1CCOCC1`, which EC50 is on record?
Answer: > 71.5 µM

Question: Which EC50 does the source give for `CC1(C)CC(=O)C=C(Nc2ccccc2N)C1` here?
Answer: > 71.5 µM

Question: For `Cc1sc(NC(=O)CSc2nnc(C(C)C)n2C)c(C#N)c1C`, which EC50 is on record?
Answer: > 71.5 µM

Question: For `O=C(O)c1ccc(NC(=S)NC(=O)c2ccc(-c3ccccc3)cc2)cc1`, which EC50 is on record?
Answer: > 71.5 µM

Question: With `CC(COC(=O)c1ccccc1)(COC(=O)c1ccccc1)/[N+]([O-])=C/c1ccccc1` as the molecule, how does the EC50 read?
Answer: > 71.5 µM

Question: For `O=C(NC1CCCCC1)c1cccc2c1C(=O)c1ccc(N3CCCC3)cc1S2(=O)=O`, which EC50 is on record?
Answer: > 23.8 µM

Question: For `NC(=O)NC(=O)COC(=O)c1cccc(NS(=O)(=O)/C=C/c2ccccc2)c1`, which EC50 is on record?
Answer: > 71.5 µM

Question: Which EC50 does the source give for `O=C(Nc1ccc(Cl)c(Cl)c1)Nc1ccc([N+](=O)[O-])cn1` here?
Answer: > 71.5 µM

Question: With `CCc1ccc2c(COC(=O)CNS(=O)(=O)c3ccc(NC(C)=O)cc3)cc(=O)oc2c1` as the molecule, how does the EC50 read?
Answer: > 71.5 µM

Question: With `O=C(Cn1cnc2c(cnn2-c2ccccc2)c1=O)Nc1ccc(S(=O)(=O)N2CCOCC2)cc1` as the molecule, how does the EC50 read?
Answer: > 71.5 µM

Question: With `CN(C)c1ccc(N=Cc2nc(-c3ccccc3)oc2O)cc1` as the molecule, how does the EC50 read?
Answer: 6.84 µM (active)

Question: Which EC50 does the source give for `S=C(Nc1ccc(N2CCOCC2)cc1)Nc1ccc2nc(-c3ccco3)c(-c3ccco3)nc2c1` here?
Answer: 11.4 µM

Question: For `COc1ccc(CNC(=O)c2sc(=S)n(-c3ccccc3)c2N)cc1`, which EC50 is on record?
Answer: > 71.5 µM

Question: Which EC50 does the source give for `CSc1ccc(C2C(C(=O)c3ccco3)=C(O)C(=O)N2c2nnc(SC)s2)cc1` (configuration not stated) here?
Answer: 0.726 µM (active)

Question: Which EC50 does the source give for `CCN(CC)c1ccc(/C=C2\C(=O)c3ccc(C(=O)O)cc3C2=O)cc1` here?
Answer: 1.04 µM (active)

Question: With `COc1ccc2nc(C)c3cc(C)oc3c2c1` as the molecule, how does the EC50 read?
Answer: > 71.4 µM

Question: Which EC50 does the source give for `COc1ccc(-c2nn(-c3ccccc3)cc2/C=N/NC(N)=S)cc1OC` here?
Answer: > 71.5 µM

Question: Which EC50 does the source give for `O=C(Nc1ccc2c(c1)OCCO2)c1cccc(Cl)c1Cl` here?
Answer: > 71.4 µM
